Shown are actives, neighbours in structure and some others; about 19% of the full set was active somewhere.
Pf growth 48h – Primary qHTS for delayed death inhibitors of the malarial parasite plastid, 48 hour incubation. P. falciparum luciferase growth in erythrocytes, 48 h. Potency, µM (highest dose often 28.7 µM), for inactives: top-dose activity change, negative = inhibition, hits mostly inhibitors. 310,000 tested, 5.9% active. AID 504832, 2011; also: potency is read from the fitted curve at half-maximal effect; % is scaled to controls: 0 for no effect and ±100 for the full control effect
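Read-out is firefly luciferase luminescence from an integrated reporter in P. falciparum, so falling signal marks reduced parasite growth. Infected erythrocytes were at 2% hematocrit and 0.1% parasitemia (final) in Albumax-supplemented RPMI 1640.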
Shiga toxin inh – A qHTS for Small Molecule Inhibitors of Shiga Toxin | Vero cells, Shiga toxin protein synthesis inhibition reporter | inhibition, % at 38.7 µM | 290,000 tested, 9.2% active | AID 2315, 2010; in the data active = inhibition mostly above about 28%, no sharp cut-off; inactive = mostly below about 43%; also: 0% is about no effect
AMA1-RON2 inh – qHTS for Inhibitors of AMA1-RON; Towards Development of Antimalarial Drug Lead: Primary Screen; AlphaScreen AMA1-biotinylated RON2 peptide binding; Potency, µM (titrated, usually from 58.2 µM), for the others: top-dose activity change, negative = inhibition, most hits filed as inhibitors; 360,000 tested, 0.2% active;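 also: potency is read from the fitted curve at half-maximal effect; 0% = vehicle wells and -100% = peptide control; nearly all actives have a fitted effect of over 45% in size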
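AMA1 (3D7) with his tag at 25 nM final met compounds first, then biotinylated RON2 peptide at 25 nM; detection used donor plus acceptor beads, 10 µg/mL apiece, read by AlphaScreen after 30 min at room temperature.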
Pf growth 96h – Primary qHTS for delayed death inhibitors of the malarial parasite plastid, 96 hour incubation; AID 504834, 2011; 320,000 tested, 6.9% active; Potency, µM (titrated, usually from 28.7 µM), inactives show top-dose activity change, negative = inhibition, hits mostly inhibitors; P. falciparum luciferase reporter growth, 96 h; also: potency is read from the fitted curve at half-maximal effect; % is scaled to controls: 0 for no effect and ±100 for the full control effect
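Two-generation exposure (96 h) targets delayed-death phenotype. Reporter parasites carrying integrated firefly luciferase, in red cells at 2% hematocrit and 0.05% parasitemia final, kept at 37 C, 5% CO2; luminescence loss indicates inhibition.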
SARS PLP yeast – qHTS of Yeast-based Assay for SARS-CoV PLP; 330,000 tested, 0.19% active; S. cerevisiae expressing SARS-CoV PLpro, growth rescue; AID 485353, 2010; Potency, µM (series often up to 32.9 µM), for the others: at the highest dose activity, positive = growth rescue, actives largely listed as activators; calls by dose curve; also: potency is read from the fitted curve at half-maximal effect; 0% is about no effect; nearly all actives have a fitted effect of over 55% in size
CHX counter – Cycloheximide Counterscreen for Small Molecule Inhibitors of Shiga Toxin | max response, % | cell reporter, cycloheximide protein synthesis inhibition counterscreen | 300,000 tested, 12% active; in the data active = max response mostly above about 13%, no sharp cut-off; inactive = mostly below about 14%; also: read at 38.3 µM for the half of the compounds with a filed dose; 0% is about no effect
* hit, by the source's call; ? = inconclusive; . = no result given; [ ] = remark or other dose. Unless noted, calls follow the shape of the dose curve; as a rule, active = well fitted curve in the direction sought with a large enough effect; inconclusive = small, poorly fitted or top-dose-only effect, or another doubt; inactive = no such curve, though single readings can be large; an effect the other way counts as inactive or inconclusive.

SMILES | Pf growth 48h | Shiga toxin inh | AMA1-RON2 inh | Pf growth 96h | SARS PLP yeast | CHX counter
CC1CCCN(S(=O)(=O)c2ccc(NC(=O)C3CCN(C(=O)c4ccco4)CC3)cc2)C1 (stereo not drawn) | -21% | 17 | -6% | ? | 4% | -6
O=C(Nc1ccc(F)cc1F)N1CCCN(c2ccc(C(F)(F)F)cn2)CC1 | 2% | -5 | 23% | 7% | -5% | -3
Cc1ccc(CNC(=O)COc2ccc(C)nc2[N+](=O)[O-])cc1 | 36% | -9 | 5%[11.6 µM] | 51% | 3% | -3
S=C(NCCc1ccccc1)N/N=C/C1CCCCC1 | 10% | 19 | . | ? | 29% | 15*
Fc1ccc(C(c2nnnn2C2CCCCC2)N2CCCC2)cc1 (stereo not drawn) | 13µM* | -22 | -17% | -33% | 1% | -1
COc1cc(OC)cc(-c2c(Sc3ccccc3)c3cc(-c4ccc(OC)nc4)ccc3n2C)c1 | . | . | -4% | . | . | .
Cc1ccc(NC(=O)CSc2nc(NS(=O)(=O)c3ccccc3)cc(=O)[nH]2)cc1 | . | -17 | 5% | 3.7µM* | 0% | -4
Cc1cc(NC(=O)C(C)C)ncc1NC(=O)c1ccccn1 | 33% | 129* | 16% | 11% | 0% | 30*
O=c1c2ccccc2nc2c3ccccc3c(NCCN3CCOCC3)nn12 | 0% | 14 | . | 10%[5.75 µM] | 2% | 7
O=C(/C=C/c1ccco1)NC(=S)Nc1ccccc1 | 9% | . | 27% | 261% | -6% | 42*
CCC(N=c1cc(-c2ccc(OC)c(OC)c2)oc2ccc(C)cc12)C(=O)O (stereo not drawn) | 27% | 16 | 1% | 33% | 16% | 21*
CSc1nnc(-c2sccc2OCc2ccc(C)cc2)n1C | ? | -5 | 1% | ? | -3% | -3
Cc1ccc(-c2c[n+](CC(=O)c3cccs3)c3n2CCC3)cc1 | 2.3µM* | 11 | ? | 4.1µM* | -1% | 3
O=C(NCCO)c1cc(-c2cc(C(=O)NCCO)c3ccccc3n2)nc2ccccc12 | 38% | 15 | -5% | 7% | -3% | -3
Cc1ccc2nc(-c3ccc(NC(=O)CCN4C(=O)c5ccccc5C4=O)cc3)sc2c1 | 218% | 79* | 5% | 59% | ? | 55*
O=C1NC2=C(C(=O)CCC2)C(c2ccccc2Cl)N1 (stereo not drawn) | -20%[0.00184 µM] | -6 | 0% | 2.9µM* | 1% | -6
O=C(C1CC1)N1CCc2cc(Br)cc(S(=O)(=O)N3CCOCC3)c21 | 5.2µM* | 12 | 2% | 37% | -23% | -1
O=C(NCc1nnc(SCC(=O)N2CCC(Cc3ccccc3)CC2)o1)c1ccccc1F | 9% | -1 | -5% | 13µM* | -1% | 6
Cc1ccc(C)c(NC(=O)CN(C)C(=O)C2=NNC(=O)CC2)c1 | . | . | 1% | . | -8% | .
Cc1noc(C)c1S(=O)(=O)N(C)C[C@H]1Oc2ccc(NC(=O)CCC(F)(F)F)cc2C(=O)N([C@H](C)CO)C[C@@H]1C | . | . | -6% | . | 12% | .
CCN(Cc1ccccc1)C(=O)CCS(=O)(=O)c1ccc2c(c1)NC(=O)CO2 | -7% | -2 | 1% | 86% | 3% | -3
O=C(Nc1ccnn1C1CCN(C2CCC2)CC1)c1ccccc1 | -3% | -6 | -2% | 12µM* | 1% | 0
COc1ccc(NCc2ccc(OC)c(Cn3ccnc3)c2)c(OC)c1 | ? | 4 | ? | 8% | 0% | 2
N#C/C(=C(/O)CN1CCCC1)c1nc(-c2ccccc2)cs1 | 149% | 120* | -16% | 250% | 0% | 33*

Screens: PubChem, National Center for Advancing Translational Sciences (NCATS)
